These results are taken from PubChem BioAssay (NCATS).

Assay [1] deals with Rap guanine nucleotide exchange factor 3 (Homo sapiens) (UniProt O95398). Kind of assay: Confirmatory qHTS for antagonist of cAMP-regulated guanine nucleotide exchange factor 3 (EPAC1) (AID 1645880). Note: nearly all actives have a fitted effect of over 55% in size. Note: potency is the fitted concentration of half-maximal effect. The gist of the method:
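Nucleotide exchange uses 100 nM EPAC1, 250 nM RAP1B-BODIPY-GDP and 50 uM GDP, with compounds in a concentration-titration series. After 5 min at room temperature, fluorescence (480 nm ex/540 nm em) is read every 5 min for 30 min. Data are normalized to control ATA and DMSO.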
(Quantitative high-throughput screening tests each substance at several concentrations.)

Assay [2] has the same target. The assay is described as follows: Confirmatory qHTS for agonist of cAMP-regulated guanine nucleotide exchange factor 3 (EPAC1) (AID 1645881).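 Note: EPAC1 catalysed release of BODIPY-GDP from Rap1B seen as fluorescence loss; 100% = effect of cAMP agonist control; nearly all actives have a fitted effect of over 75% in size.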
The target of assay [3] is Rap guanine nucleotide exchange factor 4 (Homo sapiens) (UniProt Q8WZA2). Kind of assay: Confirmatory qHTS for agonist of cAMP-regulated guanine nucleotide exchange factor 4 (EPAC2) (AID 1645884).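 Note: nucleotide exchange releases bodipy-GDP from Rap1 and this lowers its fluorescence; % is set by controls: 0 for no effect and ±100 for the full control effect; nearly all actives have a fitted effect of over 65% in size.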
Chain of Rap guanine nucleotide exchange factor 4 (Homo sapiens) (Q8WZA2 whole entry, looked up): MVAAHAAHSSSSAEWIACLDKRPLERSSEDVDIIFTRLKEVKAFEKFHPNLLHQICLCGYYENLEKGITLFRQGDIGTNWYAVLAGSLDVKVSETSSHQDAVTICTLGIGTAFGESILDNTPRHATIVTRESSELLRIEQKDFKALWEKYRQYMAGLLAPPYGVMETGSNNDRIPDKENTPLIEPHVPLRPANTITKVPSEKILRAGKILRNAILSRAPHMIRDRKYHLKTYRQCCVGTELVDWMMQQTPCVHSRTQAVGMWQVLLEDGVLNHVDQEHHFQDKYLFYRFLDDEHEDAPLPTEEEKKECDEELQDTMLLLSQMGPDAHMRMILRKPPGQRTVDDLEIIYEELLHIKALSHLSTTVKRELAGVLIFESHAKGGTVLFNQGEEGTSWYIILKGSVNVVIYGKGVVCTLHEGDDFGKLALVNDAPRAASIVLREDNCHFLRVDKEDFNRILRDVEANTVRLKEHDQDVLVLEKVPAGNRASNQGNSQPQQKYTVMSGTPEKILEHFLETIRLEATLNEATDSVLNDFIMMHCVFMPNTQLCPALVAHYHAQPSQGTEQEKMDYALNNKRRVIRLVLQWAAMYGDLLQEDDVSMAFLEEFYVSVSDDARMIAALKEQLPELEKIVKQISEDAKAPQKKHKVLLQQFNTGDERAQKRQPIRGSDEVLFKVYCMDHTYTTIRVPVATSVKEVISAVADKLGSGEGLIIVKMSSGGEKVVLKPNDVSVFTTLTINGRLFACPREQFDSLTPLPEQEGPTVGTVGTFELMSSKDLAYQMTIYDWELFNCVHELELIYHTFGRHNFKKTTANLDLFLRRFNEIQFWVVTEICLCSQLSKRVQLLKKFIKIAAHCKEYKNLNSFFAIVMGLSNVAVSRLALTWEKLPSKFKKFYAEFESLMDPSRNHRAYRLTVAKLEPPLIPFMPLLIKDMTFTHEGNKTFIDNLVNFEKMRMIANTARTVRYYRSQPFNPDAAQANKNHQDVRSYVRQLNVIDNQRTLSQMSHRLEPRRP
For assay [4] the target is unchanged. Kind of assay: Confirmatory qHTS for antagonist of cAMP-regulated guanine nucleotide exchange factor 4 (EPAC2) (AID 1645885). For activity change, negative = inhibition: % is set by controls: 0 for no effect and ±100 for the full control effect. Note: nearly all actives have a fitted effect of over 25% in size. Note: potency is the fitted concentration of half-maximal effect.
Assay [5] addresses Rap guanine nucleotide exchange factor 3 (Homo sapiens) (UniProt O95398). The assay is described as follows: Counterscreen qHTS for antagonist of cAMP-regulated guanine nucleotide exchange factor 3 (EPAC1) (AID 1645888).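 Note: fluorescence loss as bound BODIPY-GDP is released from Rap1B; % of control where 0% means no effect.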 The gist of the method: (§1)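 Rap1B–BODIPY-GDP (250 nM) with 50 uM GDP; compounds pin-transferred to 9.74 nM–152 uM final (activator) or from 7.32 nM upwards (inhibitor). Fluorescence Ex/Em 480/540 nm read at 5 and 30 min, then after adding cAMP or buffer, at room temperature.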
On the technique in general: Counterscreens check selectivity or assay interference.

For assay [6] the target is unchanged. The assay is described as follows: Counterscreen qHTS for agonist of cAMP-regulated guanine nucleotide exchange factor 3 (EPAC1) (AID 1645889). For activation: % of control where 0% means no effect. Note: nearly all actives have a fitted effect of over 40% in size. Note: potency is the fitted concentration of half-maximal effect. The gist of the method: as §1

Records with an inconclusive call do not appear. Values without a mark were called inactive. Calls of active or inactive are those of the source. Calls come from the whole dose curve; as a rule, active = well fitted curve in the direction sought with a large enough effect; inconclusive = small, poorly fitted or top-dose-only effect, or another doubt; inactive = no such curve, though single readings can be large; an effect the other way counts as inactive or inconclusive.

Chain of Rap guanine nucleotide exchange factor 3 (Homo sapiens) (O95398 whole entry, looked up): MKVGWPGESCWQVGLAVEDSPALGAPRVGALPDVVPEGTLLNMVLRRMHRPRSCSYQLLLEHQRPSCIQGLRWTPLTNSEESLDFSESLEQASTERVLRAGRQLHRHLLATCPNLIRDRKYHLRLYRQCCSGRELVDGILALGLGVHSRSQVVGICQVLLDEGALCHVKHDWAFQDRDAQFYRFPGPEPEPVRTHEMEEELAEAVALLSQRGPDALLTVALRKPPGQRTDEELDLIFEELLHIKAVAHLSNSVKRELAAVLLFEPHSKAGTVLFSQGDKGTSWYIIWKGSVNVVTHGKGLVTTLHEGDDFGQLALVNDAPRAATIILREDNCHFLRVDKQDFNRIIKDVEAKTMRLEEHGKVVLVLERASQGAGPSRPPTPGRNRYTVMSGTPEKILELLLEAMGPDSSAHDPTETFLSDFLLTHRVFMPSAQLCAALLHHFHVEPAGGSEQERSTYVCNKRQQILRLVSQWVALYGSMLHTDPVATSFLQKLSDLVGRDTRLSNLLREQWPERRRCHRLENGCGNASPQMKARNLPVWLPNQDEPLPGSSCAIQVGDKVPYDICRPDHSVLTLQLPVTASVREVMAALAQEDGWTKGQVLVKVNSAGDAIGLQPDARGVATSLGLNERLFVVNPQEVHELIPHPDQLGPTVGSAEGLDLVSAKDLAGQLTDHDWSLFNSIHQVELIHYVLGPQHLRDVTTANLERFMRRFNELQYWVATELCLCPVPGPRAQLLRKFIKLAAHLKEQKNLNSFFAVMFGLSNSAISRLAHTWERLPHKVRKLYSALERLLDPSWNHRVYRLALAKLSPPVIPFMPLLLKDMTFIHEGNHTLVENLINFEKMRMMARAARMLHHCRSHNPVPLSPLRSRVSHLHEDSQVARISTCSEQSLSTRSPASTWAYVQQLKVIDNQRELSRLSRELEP

For `O=C(Cn1cnc2scc(-c3cccc([N+](=O)[O-])c3)c2c1=O)NCc1ccco1`, in assay [1], the Potency was 37.9 µM (active). Further, the Potency result in assay [2], in assay [3], in assay [4], in assay [5] and in assay [6] was “inactive” each time.
Consider `Cc1nc(N(C)Cc2ccccc2)c2c(C)c(C)sc2n1`, for which the Potency entry in assay [1], in assay [2] and in assay [4] was “inactive” in each case. The activation was 3.14% [at 17.1 µM, percent relative to cAMP agonist control] in assay [3] and 11.8% [at 30.8 µM] in assay [6]. For the same compound, the activity change, negative = inhibition in assay [5] is -24.2% [at 30.8 µM].
As to `CC(C)CNC(=O)c1[nH]c(C(F)(F)F)nc1-c1ccccc1`, the Potency result in assay [1], in assay [2] and in assay [4] was “inactive” in each case. In addition, the activation was 3.83% [at 17.1 µM, percent relative to cAMP agonist control] in assay [3] and 30.5% [at 30.8 µM] in assay [6]. Besides, in assay [5], the activity change, negative = inhibition is -17.1% [at 30.8 µM].
In the case of `COc1cccc(C(c2nnnn2-c2c(C)cccc2C)N2CCN(C/C=C/c3ccccc3)CC2)c1OC` (stereo not given), the Potency entry in assay [1], in assay [2], in assay [3], in assay [4], in assay [5] and in assay [6] was “inactive” in each case.
For the compound `COc1cc(/C=C(\C#N)C(=O)NC(C)C)cc(Cl)c1O`, the Potency entry in assay [1], in assay [2], in assay [3], in assay [4], in assay [5] and in assay [6] was “inactive” throughout.
On to `Cc1ccccc1OCc1nc2ccccc2n1Cc1ccccc1Cl`, for which the Potency result in assay [1], in assay [2], in assay [3], in assay [4], in assay [5] and in assay [6] was “inactive” in each case.
As to `O=C(N/N=C/c1cn(-c2ccccc2)nc1-c1cccnc1)c1ccccc1`, the Potency result in assay [1], in assay [2] and in assay [4] was “inactive” in each case. Moreover, the activation in assay [3] was 6.58% [at 17.1 µM, percent relative to cAMP agonist control]; in assay [6] it was 18.8% [at 30.8 µM]. In assay [5], the activity change, negative = inhibition was -17.7% [at 30.8 µM].
As for `COC(=O)C(CC(=O)c1ccc(C)cc1)n1cccn1` (stereo not given), the Potency result in assay [1], in assay [2], in assay [3], in assay [4], in assay [5] and in assay [6] was “inactive” in each case.
In the case of `CSCCC(NS(=O)(=O)c1ccc2c(c1)oc(=O)n2C)C(=O)NC1CCCc2ccccc21` (stereo not given), the Potency result in assay [1], in assay [2], in assay [3], in assay [4], in assay [5] and in assay [6] was “inactive” in each case.
As for `CC(C)CNc1cc(Cl)c(S(=O)(=O)NCC(C)C)cc1C(=O)O`, the Potency result in assay [1], in assay [2] and in assay [4] was “inactive” throughout. Moreover, the activation in assay [3] was 1.7% [at 17.1 µM, percent relative to cAMP agonist control]; in assay [6], -0.574% [at 30.8 µM]. Besides, in assay [5], the activity change, negative = inhibition was 8.12% [at 30.8 µM].
For the compound `O=c1c2ccccc2[nH]c(=S)n1-c1cccc(S(=O)(=O)N2CCCC2)c1`, the Potency entry in assay [1], in assay [2], in assay [3], in assay [4], in assay [5] and in assay [6] was “inactive” each time.
On to `CCCS(=O)(=O)N1CCC(C(=O)NCCN2CCCC2)CC1`, for which the Potency result in assay [1], in assay [2] and in assay [4] was “inactive” each time. Further, the activation in assay [3] was 10.1% [at 17.1 µM, percent relative to cAMP agonist control]; in assay [6], 25.6% [at 30.8 µM]. Further, in assay [5], the activity change, negative = inhibition was -10.8% [at 30.8 µM].
For the compound `Cc1ccc2nc(-c3ccc(Cl)cc3)c(Cc3ccccc3C(F)(F)F)n2c1`, the Potency entry in assay [1], in assay [2] and in assay [4] was “inactive” throughout. The activation in assay [3] was 10.6% [at 17.1 µM, percent relative to cAMP agonist control]; in assay [6], -0.77% [at 30.8 µM]. Moreover, the activity change, negative = inhibition in assay [5] is 0.28% [at 30.8 µM].
As for `COc1ccc(NC(=O)Cn2cnc3sc(C)c(S(=O)(=O)N4CCOCC4)c3c2=O)c(OC)c1`, the Potency result in assay [1], in assay [2] and in assay [4] was “inactive” throughout. In addition, the activation in assay [3] was -0.644% [at 17.1 µM, percent relative to cAMP agonist control]; in assay [6] it was 3.18% [at 30.8 µM]. In addition, the activity change, negative = inhibition in assay [5] is -23.9% [at 30.8 µM].
Take `CCCc1nc2ccccc2c(=O)n1/N=C/c1ccccc1O`: the Potency in assay [1] is 37.9 µM (active). Also, the Potency entry in assay [2], in assay [3], in assay [4], in assay [5] and in assay [6] was “inactive” throughout.
Turning to `COc1cc(Cl)c(C)cc1NC(=O)c1ccc(CN2C(=O)CCn3nc(C)cc32)cc1`, the Potency entry in assay [1], in assay [2], in assay [3], in assay [4], in assay [5] and in assay [6] was “inactive” throughout.
For `Cn1cc([C@]2(O)C(=O)Nc3ccccc32)c2ccccc21`, the Potency entry in assay [1], in assay [2] and in assay [4] was “inactive” throughout. In addition, the activation is 0.506% [at 17.1 µM, percent relative to cAMP agonist control] in assay [3] and 2.4% [at 30.8 µM] in assay [6]. Also, the activity change, negative = inhibition in assay [5] is -2.77% [at 30.8 µM].
Take `Cc1[nH]n(-c2ccccc2)c(=O)c1C(c1cc(Cl)ccc1O)c1c(C)[nH]n(-c2ccccc2)c1=O`: the Potency in assay [1] was 75.7 µM (active); in assay [6] it was 2.51 µM (active). For the same compound, the Potency entry in assay [2], in assay [3], in assay [4] and in assay [5] was “inactive” each time.
In the case of `COc1cc(SC)ccc1C(=O)N(Cc1ccccc1)c1ccccc1`, the Potency entry in assay [1], in assay [2], in assay [3], in assay [5] and in assay [6] was “inactive” each time. Further, the Potency in assay [4] is 23.9 µM (active).
In the case of `CCCCCN(C(=O)CCC(=O)OCc1ccc(C(C)C)cc1)c1c(N)n(CCCC)c(=O)[nH]c1=O`, the Potency entry in assay [1], in assay [2], in assay [3], in assay [4], in assay [5] and in assay [6] was “inactive” in each case.
